Compound activity from PubChem.
Rhodamine fluor: qHTS Assay for Spectroscopic Profiling in Rhodamine Spectral Region; Rhodamine-region fluorescence, 547/598 nm, Tris buffer; stronger effect = higher value; max dye-equivalent concentration, M; 0.05% of 59,000 active; in the data active = max dye-equivalent concentration above about 11 nM; inconclusive = between about 1.1 nM and that limit
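A six-point rhodamine series on each plate calibrates the signal. Compounds sit in 100 mM Tris (pH 8.0) for 15 min at ambient temperature before imaging through 547 nm/598 nm filters.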
TexasRed autofl: qHTS Assay for Spectroscopic Profiling in Texas Red Spectral Region; Compound fluorescence, Texas Red channel, 547/618 nm; stronger effect = higher value; max dye-equivalent concentration, M; 0.06% of 59,000 active; AID 587, 2007; in the data active = max dye-equivalent concentration above about 10 nM; inconclusive = between about 1.1 nM and that limit
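Texas Red-region profiling: compounds in 100 mM Tris pH 8.0 were read at 547/618 nm after 15 min at room temperature. Intensities were normalized against a six-point Texas Red standard series to give dye-equivalent concentration.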
Resorufin fluor: qHTS Assay for Spectroscopic Profiling in Resorufin Spectral Region; Compound fluorescence, resorufin region 547/598 nm, buffer; stronger effect = higher value; max dye-equivalent concentration, M; 0.04% of 59,000 active
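Tris 100 mM pH 8.0; compound added, 15 min RT; CCD imager read, ex 547 nm/em 598 nm; signal normalized to resorufin standard curve (six concentrations per plate) as dye-equivalent concentration.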
A488 autofl: qHTS Assay for Spectroscopic Profiling in A488 Spectral Region. 0.1% of 59,000 active. AID 591, 2007. compound autofluorescence, A488 spectral region, dye equivalency; Compound Type: qHTS ECL - MLSMR. max dye equivalency, M
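Compounds pin-transferred into 100 mM Tris buffer, pH 8.0, incubated 15 min at room temperature, then imaged with 480 nm excitation/540 nm emission filters. Fluorescence converted to Alexa 488 dye-equivalent concentration via an on-plate six-point A488 standard curve.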
A647 autofl: qHTS Assay for Spectroscopic Profiling in A647 Spectral Region; AID 592, 2007; 59,000 tested, under 10 active; max dye-equivalent concentration, M; Compound fluorescence, A647 channel (570/671 nm), Tris buffer;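 also: values scaled relative to a standard on each plate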
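Spectral profiling of library compounds in pH 8.0 Tris: 15 min room-temperature incubation, single ex/em pair (570/671 nm), response normalized to Alexa 647 equivalents.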
Fluorescein fluor: qHTS Assay for Spectroscopic Profiling in Fluorescein Spectral Region. max fluorescein-equivalent concentration, M. AID 593, 2007. Compound autofluorescence, 480/540 nm, fluorescein-equivalent; stronger effect = higher value. 0.91% of 59,000 active; in the data active = max fluorescein-equivalent concentration above about 10 nM; inconclusive = between about 1.1 nM and that limit
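Autofluorescence profiling; 100 mM Tris, pH 8.0; incubation 15 min at RT; ex/em 480/540 nm; result as fluorescein-equivalent concentration.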
An asterisk follows results filed as active. Compounds with a hit are over-represented: about 0.96% of the library has one in this group of screens. Unless noted, no rule for the calls is given here.

Results for C=C1CC[C@@H](O)C/C1=C/C=C1\CCC[C@]2(C)[C@@H]1CC[C@H]2[C@@H](C)/C=C\[C@@H](C)C(C)C ?
Rhodamine fluor: inactive; TexasRed autofl: inactive; Resorufin fluor: inactive; A488 autofl: inactive; A647 autofl: 1e-09; Fluorescein fluor: inactive

Results for COc1ccc(OC)c(C2C3CN(C(C)C)CC=C3C(C#N)=C(N)C2(C#N)C#N)c1 (stereo unspecified) ?
Rhodamine fluor: inactive; TexasRed autofl: inactive; Resorufin fluor: inactive; A488 autofl: inactive; A647 autofl: 1e-09; Fluorescein fluor: 3.2e-08M*

What do the screens show for `O=C(c1ccco1)[C@@H]1[C@@H]2C(=O)N(c3ccc(Br)cc3)C(=O)[C@@H]2C2c3ccccc3C=CN21` (stereo partly specified)?
Rhodamine fluor: inactive; TexasRed autofl: inconclusive; Resorufin fluor: inactive; A488 autofl: inactive; A647 autofl: 4.2e-09; Fluorescein fluor: inconclusive

How did N[C@@H](C(=O)O)[C@H](O)C(=O)O do in these assays?
Rhodamine fluor: inactive; TexasRed autofl: inconclusive; Resorufin fluor: inactive; A488 autofl: inactive; A647 autofl: 3.7e-09; Fluorescein fluor: inconclusive

Results for Cc1ccc(S(=O)(=O)c2cc3c(=O)n4ccccc4nc3n(Cc3ccco3)c2=N)cc1 ?
Rhodamine fluor: inactive; TexasRed autofl: inconclusive; Resorufin fluor: inactive; A488 autofl: inactive; A647 autofl: 7.5e-09; Fluorescein fluor: 1.5e-08M*

How did COc1cccc(Nc2ncc3nc(CCc4ccccc4)c(=O)n(Cc4cccs4)c3n2)c1 do in these assays?
Rhodamine fluor: inactive; TexasRed autofl: inactive; Resorufin fluor: inactive; A488 autofl: inactive; A647 autofl: 1e-09; Fluorescein fluor: inactive

How did c1ccc(Nc2nc(-c3ccc4c(c3)OCO4)nc3ccccc23)cc1 do in these assays?
Rhodamine fluor: inactive; TexasRed autofl: inactive; Resorufin fluor: inactive; A488 autofl: inactive; A647 autofl: 2e-09; Fluorescein fluor: inactive

Results for C[C@@H]1C[C@H](C)CN(S(=O)(=O)c2cc(Cl)c(Oc3ccc([N+](=O)[O-])cc3Cl)c(Cl)c2)C1 ?
Rhodamine fluor: inactive; TexasRed autofl: inactive; Resorufin fluor: inactive; A488 autofl: inactive; A647 autofl: 1e-09; Fluorescein fluor: inactive

How did Cc1ccc(-c2c3c(=O)n(C)c(=O)n(C)c3c3c(C)cc(C)nn23)cc1 do in these assays?
Rhodamine fluor: inactive; TexasRed autofl: inconclusive; Resorufin fluor: inactive; A488 autofl: inactive; A647 autofl: 2.7e-08; Fluorescein fluor: 1.3e-08M*

How did Cc1ccc(S(=O)(=O)c2cc3c(=O)n4ccccc4nc3n(Cc3ccco3)c2=N)cc1C do in these assays?
Rhodamine fluor: inactive; TexasRed autofl: inactive; Resorufin fluor: inactive; A488 autofl: inactive; A647 autofl: 4.1e-08; Fluorescein fluor: 1.2e-08M*

How did CN1CCc2c(sc3c2C(=O)NC(c2cccs2)N3)C1 (stereo unspecified) do in these assays?
Rhodamine fluor: inactive; TexasRed autofl: inconclusive; Resorufin fluor: inactive; A488 autofl: inactive; A647 autofl: 3.3e-08; Fluorescein fluor: 1.8e-08M*

What do the screens show for `CCN(CC)CCC[C@H](C)Nc1c2ccc(Cl)cc2nc2ccc(OC)cc12`?
Rhodamine fluor: inactive; TexasRed autofl: inactive; Resorufin fluor: inactive; A488 autofl: inconclusive; A647 autofl: 3.4e-08; Fluorescein fluor: 9e-08M*

What do the screens show for `CN(CCO)C(=O)c1cccc2c1-c1ccccc1C2=O`?
Rhodamine fluor: inactive; TexasRed autofl: inactive; Resorufin fluor: inactive; A488 autofl: inactive; A647 autofl: 1.2e-08; Fluorescein fluor: inactive
